How the values were obtained:
Experiment in all cases: PBM binding z-score (relative to random genomic background probes); higher = stronger binding; sequences stand for … in GC…GCGATTGACAGCGTAGAATGAAGG
[1] = tested on: PPARg:RXRa DBDmut IVT, anti-RXR (DBD mutation: RXRa K156A/R161A, NR concentration 270 nM, RXRa partner concentration 90 nM)
Procedure, shortened: (§1)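 On custom Agilent 4×180K arrays, double-stranded probes with 34-nt variable regions carried direct-repeat seeds, single-nucleotide variants, half-site ablations or random human genomic background. Ligand-free nuclear receptor dimers were applied for 1 h, and binding was read with antibodies against each partner (one per run). Binding z-scores come from regression-normalized fluorescence, with the random background probes as reference.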

[2] = tested on: PPARg:RXRa IVT, anti-PPARg (NR concentration 270 nM, RXRa partner concentration 90 nM)
Procedure, shortened: as §1

[3] = tested on: PPARg DBDmut:RXRa IVT, anti-PPARg (DBD mutation: PPARg1 K132A/R137A, NR concentration 270 nM, RXRa partner concentration 90 nM)
Procedure, shortened: as §1

[4] = tested on: PPARg DBDmut IVT, anti-PPARg (DBD mutation: PPARg1 K132A/R137A, NR concentration 270 nM)
Procedure, shortened: as §1

[5] = tested on: PPARg homodimer (NR concentration 180 nM)
Procedure, shortened: as §1

[6] = tested on: PXR:RXRa (NR concentration 270 nM, RXRa partner concentration 90 nM)
Procedure, shortened: as §1

[7] = tested on: PXR homodimer (NR concentration 270 nM)
Procedure, shortened: as §1

[8] = tested on: RARa:RXR (NR concentration 270 nM, RXRa partner concentration 90 nM)
Procedure, shortened: as §1

[9] = tested on: RARa homodimer (NR concentration 270 nM)
Procedure, shortened: as §1

[10] = tested on: RARb:RXRa (NR concentration 270 nM, RXRa partner concentration 90 nM)
Procedure, shortened: as §1

[11] = tested on: RARb homodimer (NR concentration 270 nM)
Procedure, shortened: as §1

[12] = tested on: RARg:RXRa (NR concentration 270 nM, RXRa partner concentration 90 nM)
Procedure, shortened: as §1

[13] = tested on: RARg homodimer (NR concentration 270 nM)
Procedure, shortened: as §1

[14] = tested on: RXRa DBDmut IVT, anti-RXR (DBD mutation: RXRa K156A/R161A, NR concentration 90 nM)
Procedure, shortened: as §1

[15] = tested on: RXRa homodimer (NR concentration 180 nM)
Procedure, shortened: as §1

[16] = tested on: THRa:RXRa (NR concentration 90 nM, RXRa partner concentration 90 nM)
Procedure, shortened: as §1

[17] = tested on: THRa homodimer (NR concentration 90 nM)
Procedure, shortened: as §1

[18] = tested on: VDR:RXRa (NR concentration 270 nM, RXRa partner concentration 90 nM)
Procedure, shortened: as §1

[19] = tested on: VDR homodimer (NR concentration 270 nM)
Procedure, shortened: as §1

CCTTACGGGTCACTCCAGGTTATTGCATCGGAGT
PBM binding z-score [1]: 2.64 | PBM binding z-score [2]: 3.54 | PBM binding z-score [3]: 0.677 | PBM binding z-score [4]: 1.01 | PBM binding z-score [5]: 2.9 | PBM binding z-score [6]: 5.46 | PBM binding z-score [7]: 0.3 | PBM binding z-score [8]: 4.02 | PBM binding z-score [9]: 1.23 | PBM binding z-score [10]: 3.56 | PBM binding z-score [11]: 3 | PBM binding z-score [12]: 4.17 | PBM binding z-score [13]: 3.98 | PBM binding z-score [14]: 1.4 | PBM binding z-score [15]: 3.97 | PBM binding z-score [16]: 4.94 | PBM binding z-score [17]: 0.878 | PBM binding z-score [18]: 4.46 | PBM binding z-score [19]: 1.95

GCTGCTAGGTCAAGTTGGTCAGCTAACGGGTACG
PBM binding z-score [1]: 4.62 | PBM binding z-score [2]: 4.19 | PBM binding z-score [3]: -0.715 | PBM binding z-score [4]: -0.257 | PBM binding z-score [5]: 1.75 | PBM binding z-score [6]: 1.68 | PBM binding z-score [7]: -0.361 | PBM binding z-score [8]: 2.19 | PBM binding z-score [9]: 0.462 | PBM binding z-score [10]: 4.38 | PBM binding z-score [11]: 3.78 | PBM binding z-score [12]: 4.49 | PBM binding z-score [13]: 5.42 | PBM binding z-score [14]: 1.81 | PBM binding z-score [15]: 3.03 | PBM binding z-score [16]: 2.96 | PBM binding z-score [17]: 1.13 | PBM binding z-score [18]: 2.17 | PBM binding z-score [19]: 0.704

CGAGACAGGTGAGAAGGTAACTCAGCCTCGATTA
PBM binding z-score [1]: 0.944 | PBM binding z-score [2]: 0.575 | PBM binding z-score [3]: -0.719 | PBM binding z-score [4]: -0.428 | PBM binding z-score [5]: 0.307 | PBM binding z-score [6]: -0.433 | PBM binding z-score [7]: -0.255 | PBM binding z-score [8]: -0.528 | PBM binding z-score [9]: -0.321 | PBM binding z-score [10]: 0.602 | PBM binding z-score [11]: 0.319 | PBM binding z-score [12]: 0.434 | PBM binding z-score [13]: 0.338 | PBM binding z-score [14]: -0.6 | PBM binding z-score [15]: 0.212 | PBM binding z-score [16]: 0.0357 | PBM binding z-score [17]: -0.411 | PBM binding z-score [18]: -0.375 | PBM binding z-score [19]: -0.621

CGAACTAGGTCACGGACAGTGAATCTCCGCACGC
PBM binding z-score [1]: 8.66 | PBM binding z-score [2]: 9.1 | PBM binding z-score [3]: 8.25 | PBM binding z-score [4]: 6.07 | PBM binding z-score [5]: 4.94 | PBM binding z-score [6]: 2.4 | PBM binding z-score [7]: -0.165 | PBM binding z-score [8]: 3.61 | PBM binding z-score [9]: 1.22 | PBM binding z-score [10]: 4.35 | PBM binding z-score [11]: 3.36 | PBM binding z-score [12]: 5.11 | PBM binding z-score [13]: 5.73 | PBM binding z-score [14]: 1.82 | PBM binding z-score [15]: 3.99 | PBM binding z-score [16]: 3.53 | PBM binding z-score [17]: 2.1 | PBM binding z-score [18]: 2.74 | PBM binding z-score [19]: 0.814

CCTACTGGGCCATCAGGTCATTTATATCAACGTT
PBM binding z-score [1]: 3.78 | PBM binding z-score [2]: 5.03 | PBM binding z-score [3]: 0.0191 | PBM binding z-score [4]: 0.266 | PBM binding z-score [5]: 1.09 | PBM binding z-score [6]: 1.59 | PBM binding z-score [7]: 0.478 | PBM binding z-score [8]: 2.06 | PBM binding z-score [9]: 0.492 | PBM binding z-score [10]: 1.75 | PBM binding z-score [11]: 2.44 | PBM binding z-score [12]: 1.8 | PBM binding z-score [13]: 1.64 | PBM binding z-score [14]: 0.641 | PBM binding z-score [15]: 0.891 | PBM binding z-score [16]: 3.14 | PBM binding z-score [17]: 3.01 | PBM binding z-score [18]: 1.65 | PBM binding z-score [19]: 1.61

GTACCAAGGTGAATAGGTCGCTGATGAGTAGGCG
PBM binding z-score [1]: 1.89 | PBM binding z-score [2]: 2.89 | PBM binding z-score [3]: -0.721 | PBM binding z-score [4]: -0.6 | PBM binding z-score [5]: 0.508 | PBM binding z-score [6]: 0.271 | PBM binding z-score [7]: -0.637 | PBM binding z-score [8]: 1.34 | PBM binding z-score [9]: -0.0761 | PBM binding z-score [10]: 2.07 | PBM binding z-score [11]: 1.69 | PBM binding z-score [12]: 2.65 | PBM binding z-score [13]: 1.53 | PBM binding z-score [14]: -0.316 | PBM binding z-score [15]: 1.66 | PBM binding z-score [16]: 1.59 | PBM binding z-score [17]: 0.0254 | PBM binding z-score [18]: 0.351 | PBM binding z-score [19]: -0.0986

CGTCCAAAGTCAGAGAGGTCAGTGAATGCCGAGT
PBM binding z-score [1]: 0.254 | PBM binding z-score [2]: 0.644 | PBM binding z-score [3]: -0.212 | PBM binding z-score [4]: -0.647 | PBM binding z-score [5]: 1.79 | PBM binding z-score [6]: 3.05 | PBM binding z-score [7]: 1.35 | PBM binding z-score [8]: 2.85 | PBM binding z-score [9]: 0.862 | PBM binding z-score [10]: 3.27 | PBM binding z-score [11]: 4.21 | PBM binding z-score [12]: 2.98 | PBM binding z-score [13]: 3.26 | PBM binding z-score [14]: 1.16 | PBM binding z-score [15]: 2.65 | PBM binding z-score [16]: 2.72 | PBM binding z-score [17]: 0.954 | PBM binding z-score [18]: 4.38 | PBM binding z-score [19]: 2.12

— the supplement of paper PMC6555819
